Test results reported in PubChem BioAssay AID652257 (The Scripps Research Institute Molecular Screening Center, 2013).
The whole screen tested about 370,000 compounds, of which about 4,800 (1.3%) were called active. The sample holds actives, similar compounds and a random draw of the others, so the mix is not that of the screen.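 Rule for the calls: active = inhibition above about 21% made by adding two undisclosed values (limit read from the data); inactive = the rest.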

What follows are molecules tested against Protein arginine N-methyltransferase 1 (Homo sapiens) (UniProt Q99873) (assay: PRMT1 methyltransferase inhibitors, primary screen, biochemical, fluorescence polarization (AID 652257)). Details: recombinant PRMT1, activity-based probe fluorescence polarization; at 2.79 µM; stronger effect = higher value.
Chain of Protein arginine N-methyltransferase 1 (Homo sapiens) (Q99873 whole entry, looked up): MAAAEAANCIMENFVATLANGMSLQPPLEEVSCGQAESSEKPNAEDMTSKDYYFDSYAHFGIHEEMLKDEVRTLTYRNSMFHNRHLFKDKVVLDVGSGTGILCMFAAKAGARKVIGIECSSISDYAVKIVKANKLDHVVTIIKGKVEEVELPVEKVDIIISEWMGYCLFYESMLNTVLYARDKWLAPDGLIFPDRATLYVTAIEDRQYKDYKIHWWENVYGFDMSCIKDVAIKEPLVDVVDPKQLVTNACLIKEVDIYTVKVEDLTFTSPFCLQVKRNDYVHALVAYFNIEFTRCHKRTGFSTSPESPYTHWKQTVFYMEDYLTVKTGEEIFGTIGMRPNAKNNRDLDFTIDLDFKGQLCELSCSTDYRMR
In the case of CC(=NC1CCN(Cc2ccccc2)CC1)c1c(O)[nH]c(=O)[nH]c1=O, the inhibition is reported as 1.82% (inactive).
COc1cc2c(cc1OC)C(Cc1cc(OC)c(OC)cc1[N+](=O)[O-])=NCC2 was tested, and the inhibition was 8.89% (inactive).
NS(=O)(=O)c1cc(C(=O)OCC(=O)NNC(=O)c2ccccc2)ccc1Cl was tested, and the inhibition was -1.9% (inactive).
With N#Cc1ccccc1S(=O)(=O)N1CCN(Cc2c(O)ccc3ccccc23)CC1 the inhibition was 34.5% (active).
For CC(=O)NC1C(Oc2ccc(C=O)cc2)OC(COC(C)=O)C(OC(C)=O)C1OC(C)=O (configuration not stated), the inhibition was -2.72% (inactive).
In the case of Cc1cc(Br)cn2c(Cc3cccc(F)c3)c(-c3cccc(Br)c3)nc12, the inhibition is reported as -2.69% (inactive).
With CCCCNC(=O)C[C@@H]1C(=O)N(CCc2ccc(Cl)cc2)C2=CCCC[C@]21C(=O)OCC the inhibition was -4.44% (inactive).
Nc1scc[n+]1Cc1cccc2cccnc12 was tested, and the inhibition was -6.71% (inactive).
With Cc1c(NC(=O)CCCOc2ccccc2)cccc1[N+](=O)[O-] the inhibition was 2.67% (inactive).
With CC(=O)N1CCCN(C2=Nc3ccccc3Sc3ccccc32)CC1 the inhibition was -2.73% (inactive).
With COC(=O)C(C(=O)OC)c1ccccc1NS(=O)(=O)c1cccc2ccccc12 the inhibition was -4.23% (inactive).
With CCCCSc1[nH]c(=O)c(C(=O)OCC)cc1C#N the inhibition was 5.58% (inactive).
With CC1=CC(C)(C)Nc2ccc(OC(=O)CN3C(=O)C4CCCCC4C3=O)cc21 (configuration not stated) the inhibition was 0.85% (inactive).
For CC(=O)Nc1cc(-c2ccccc2F)cn2c(-c3cccc(C(F)(F)F)c3)cnc12, the inhibition was 2.67% (inactive).
With COC(=O)[C@]12C[C@H](CC(=O)NCc3ccccc3)C(=O)N(CCc3ccc(OC)c(OC)c3)C1=C[C@H](C(C)(C)C)O[C@@H]2C the inhibition was -1.11% (inactive).
Cc1cc(NC(=O)c2ccccc2C)no1 was tested, and the inhibition was -1.67% (inactive).
O=C(Nc1cc(F)cc(F)c1)OC1CCC12CCC(c1ccccc1)CC2 (configuration not stated) was tested, and the inhibition was -0.51% (inactive).
With COC(=O)c1ccc(SCc2ccccc2)nc1 the inhibition was 1.13% (inactive).
Cc1ccc(CN2CCCCC(NC(=O)C3CCCCC3)C2=O)cc1 (configuration not stated) was tested, and the inhibition was -3.29% (inactive).
For Cc1cc(=O)[nH]c(=S)[nH]1, the inhibition was 107% (active).
For O=C(NC1CCCCC1)C(c1cc2ccccc2o1)n1c(=O)c(-c2ccco2)nc2ccccc21 (configuration not stated), the inhibition was 10.9% (inactive).
With CCOc1ccc(-n2c(SCC(=O)Nc3cc(C)c(NC(=O)c4ccccc4)cc3OC)nnc2-c2cccs2)cc1 the inhibition was 2.3% (inactive).
With Cc1cc(NS(=O)(=O)c2ccc(NC(=S)NC(=O)c3ccc(F)cc3Cl)cc2)no1 the inhibition was -2.11% (inactive).
COC(=O)c1cc(S(=O)(=O)N2CCN(C(=O)C3CCCO3)CC2)cn1C (configuration not stated) was tested, and the inhibition was -1.95% (inactive).
For CC(C)(C)c1nnc2sc(SCC(O)=C(C#N)c3nc4ccccc4[nH]3)nn2c1=O, the inhibition was 21.6% (active).
In the case of Cc1nnc(SCC(=O)NC2CCCC2)s1, the inhibition is reported as -0.7% (inactive).
In the case of CCCCOC(=O)CNc1nnc(SCC(=O)OCC)[nH]c1=O, the inhibition is reported as 74.3% (active).
For Cc1ccccc1CN1CCCCC(NC(=O)c2cccc(C#N)c2)C1=O (configuration not stated), the inhibition was 1.34% (inactive).
CN(C)C(=O)N=NC(=O)N(C)C was tested, and the inhibition was 27.4% (active).
For O=C(Nc1ccc(S(=O)(=O)N2CCOCC2)cc1)c1ccc2ncsc2c1, the inhibition was 22.4% (active).
O=C(Nc1cc(C(F)(F)F)ccc1Cl)c1cc2nc3c(c(C(F)(F)F)n2n1)CCCC3 was tested, and the inhibition was -0.92% (inactive).
With c1ccc(C(=NNc2nc3ccccc3s2)c2ccccn2)cc1 the inhibition was 27.5% (active).
In the case of Cc1ccc(-c2nn(-c3ccccc3)cc2CN(Cc2ccccc2)C(=O)CCC(=O)O)o1, the inhibition is reported as 30.5% (active).
With O=C(CSc1nc2ccccc2n1Cc1ccccc1Cl)N/N=C\c1c[nH]c2ccccc12 the inhibition was -0.85% (inactive).
For COC(=O)c1cc(S(=O)(=O)N2CCN(c3ccccc3C)CC2)cn1C, the inhibition was -0.8% (inactive).
CCCCNC(=O)C[C@H]1C(=O)N(Cc2ccc(OC)cc2)C2=CCCC[C@@]21C(=O)OCC was tested, and the inhibition was 2.73% (inactive).
For NC(=O)c1c(Nc2nc3c(F)cccc3s2)sc2c1CCCC2, the inhibition was 48.8% (active).
In the case of COC(=O)c1cccc(Cn2ccc3ccc(-c4ccc5ccn(C(=O)c6ccccc6C)c5c4)cc32)c1, the inhibition is reported as 1.92% (inactive).
With CN(C)S(=O)(=O)c1cccc(C(=O)N/N=C\c2ccco2)c1 the inhibition was -2.34% (inactive).
With O=c1/c(=C/c2ccc(CNS(=O)(=O)c3ccccc3)o2)sc2n1CCN=2 the inhibition was 42.5% (active).
For Cc1ccccc1S(=O)(=O)NC(=O)C1(C)CCN1C(=O)C1(c2ccccc2)CCCC1 (configuration not stated), the inhibition was 0.03% (inactive).
For CCn1c(SCC(C)=O)nc2sc3c(c2c1=O)CCCC3, the inhibition was -4.09% (inactive).
In the case of CS(=O)(=O)N(CC(=O)N1CCN(Cc2ccccc2)CC1)c1ccc2c(c1)OCCO2, the inhibition is reported as -1.51% (inactive).
COC(=O)[C@]12C[C@H](CC(=O)NCCc3ccccc3OC)C(=O)N(Cc3ccco3)C1=C[C@H](C(C)C)O[C@@H]2C1CC1 was tested, and the inhibition was -1.39% (inactive).
CCCn1c(C(O)c2cc(OC)ccc2OC)nc2ccccc21 (configuration not stated) was tested, and the inhibition was 23.1% (active).
CC1CC1C(=O)OCC(=O)Nc1cccc(F)c1 (configuration not stated) was tested, and the inhibition was 2.32% (inactive).
With Cc1cc(NS(=O)(=O)c2ccc(NC(=O)CSc3nnc(-c4ccc(C(C)(C)C)cc4)n3Cc3ccco3)cc2)nc(C)n1 the inhibition was 3.17% (inactive).
With CSc1nsc(SCC(=O)Nc2cc(C(=O)O)ccc2C)n1 the inhibition was 20.1% (inactive).
In the case of COc1ccc(Cl)cc1C(=O)NNC(=S)NC(=O)/C=C/c1ccco1, the inhibition is reported as -3.9% (inactive).
In the case of O=C(c1ccncc1)N1CC[C@H]2[C@H](CCCN2Cc2ccc(F)cc2)C1, the inhibition is reported as 0.01% (inactive).
With COC(=O)C1(CCSC)NC(c2ccc(OC)cc2OC)C2C(=O)N(c3cccc(C(C)=O)c3)C(=O)C21 (configuration not stated) the inhibition was -3.15% (inactive).
With COc1cccc(CNC(=O)CNS(=O)(=O)c2ccc3nc(C)sc3c2)c1OC the inhibition was -2.5% (inactive).
For COC(=O)[C@@]12C[C@@H](CC(=O)NCCCCc3ccccc3)C(=O)N(CCc3ccc(OC)c(OC)c3)C1=CCC(C)(C)C2, the inhibition was 3.69% (inactive).
For COc1ccc(N2C(=O)CC(N3CCC(C(N)=O)CC3)C2=O)cc1 (configuration not stated), the inhibition was 62.3% (active).
In the case of C=CCN1[C@H](CC(C)C)COc2cccc(N3CCCC3)c2S1(=O)=O, the inhibition is reported as 11.6% (inactive).
COC(=O)[C@@]12CCCCC=C1N(CCc1ccc(Cl)cc1)C(=O)[C@H]2CC(=O)NCc1ccc(OC)c(OC)c1 was tested, and the inhibition was 1.14% (inactive).
In the case of COc1ccc(CCNCc2c(-c3ccccc3)n(C)c3ccccc23)cc1, the inhibition is reported as 2.67% (inactive).
For Cc1ccc2nc(CN(C)C(=O)[C@@H](Cc3ccccc3)NC(=O)[C@H]3O[C@@H](n4ccc(=O)[nH]c4=O)[C@H](O)[C@@H]3O)[nH]c2c1, the inhibition was 1.16% (inactive).
With CC(C)NC(=O)C(c1ccc(F)cc1)N(C(=O)CCC(=O)Nc1ccccn1)c1ccccc1F (configuration not stated) the inhibition was -0.59% (inactive).
With FC(F)(F)c1cccc(Cn2ccc3ccc(-c4ccc5ccn(Cc6ccccc6)c5c4)cc32)c1 the inhibition was -0.46% (inactive).
With C/C(CC(=O)N1CCN(C=O)CC1)=N\NC(=O)c1ccc(Br)cc1 the inhibition was 2.11% (inactive).
For CN(C)[C@@H]1C(=O)C(C(N)=O)=C(O)[C@@]2(O)C(=O)C3=C(O)c4c(O)ccc(Cl)c4[C@@H](O)[C@H]3C[C@@H]12, the inhibition was 32% (active).
With CCCC[C@H]1C2CC(OC(=O)NCc3ccccc3)C(C2)[C@H]2CCCCN21 (some centres not stated) the inhibition was 1.74% (inactive).
In the case of CCOc1ccc(S(=O)(=O)N2CCC(C(=O)NCC(=O)Nc3cccc(Cl)c3C)CC2)cc1, the inhibition is reported as -4.55% (inactive).
In the case of CC1CCC(NS(=O)(=O)c2ccc3c(c2)CC(=O)N3)CC1 (configuration not stated), the inhibition is reported as 2.71% (inactive).
CC1CCN(C(=S)NC(=O)c2ccccc2Br)CC1 was tested, and the inhibition was -1.71% (inactive).
With O=C(CN(c1cc(C(F)(F)F)ccc1Cl)S(=O)(=O)c1ccccc1)NCc1cccnc1 the inhibition was 0.93% (inactive).
With COC(=O)C1CN(CC(C)C)CCS(=O)(=O)N1Cc1ccc(F)cc1 (configuration not stated) the inhibition was 1.47% (inactive).
For CN(C)c1ccc(CNC(=O)CN2C(=O)COc3ccc(S(=O)(=O)N4CCCC4)cc32)cc1, the inhibition was -4.13% (inactive).
In the case of C=CCSc1nnc(N2C(=O)C(O)=C(C(=O)c3ccco3)C2c2ccc(F)cc2)s1 (configuration not stated), the inhibition is reported as 14.8% (inactive).
For COc1ccc(C(=O)NN2C(=O)C3C(c4ccccc4)C=CC(c4ccccc4)C3C2=O)cc1 (configuration not stated), the inhibition was -3.24% (inactive).
In the case of CC(C)(C)C(=O)NCCCNc1ccc([N+](=O)[O-])cc1, the inhibition is reported as 9.07% (inactive).
O=C1CC(c2ccc3c(c2)OCO3)N=C2N(CC3CC3)C/C(=C/c3ccccc3)N12 (configuration not stated) was tested, and the inhibition was -0.31% (inactive).
For Cc1ccc2c(c1)N(CCCC(=O)NCc1cccnc1)C(=O)CO2, the inhibition was 0.38% (inactive).
For COc1ccc(Cn2cc(COC(=O)N(C)Cc3ccccc3)nn2)cc1, the inhibition was -6.72% (inactive).
For COc1ccnc(NC(=S)N2CCN(c3ncc(C(F)(F)F)cc3Cl)CC2)c1, the inhibition was 35.6% (active).
COC(=O)[C@]12C[C@H](CC(=O)NCc3cccc4ccccc34)C(=O)N(CCc3ccc(OC)c(OC)c3)C1=C[C@H](C1CCCC1)O[C@@H]2C was tested, and the inhibition was -7.72% (inactive).
For Cc1sc2nc(CSCC(=O)Nc3c(Cl)cccc3Cl)[nH]c(=O)c2c1C, the inhibition was 13.1% (inactive).
COCCNC(=S)Nc1cc(S(=O)(=O)N2CCOCC2)ccc1N1CCCCC1 was tested, and the inhibition was 29.6% (active).
CC(C)n1c(-c2ccncc2)n[nH]c1=S was tested, and the inhibition was -2.82% (inactive).
N=c1c2c3c(sc2nc2n1CCCCC2)CCCC3 was tested, and the inhibition was -1.83% (inactive).
In the case of Cc1ccc(N2C(=O)CC(Sc3ncn[nH]3)C2=O)cc1 (configuration not stated), the inhibition is reported as 85.1% (active).
With COc1ccc(CNC(=O)CCC(=O)Nc2nnc(C(C)C)s2)cc1 the inhibition was 6.7% (inactive).
With C=CCN1C(=O)[C@H](CC(=O)N2CCN(C(=O)OCC)CC2)[C@@]2(C(=O)OCC)CCCC=C12 the inhibition was 0.65% (inactive).
In the case of COC(=O)C[C@@H]1CC[C@H]2[C@@H](COc3ccc(NS(=O)(=O)CC(F)(F)F)cc3C(=O)N2C)O1, the inhibition is reported as 4.04% (inactive).
In the case of FC(F)(F)c1nc2ccccc2nc1N/N=C/c1ccc(Cl)cc1, the inhibition is reported as 66.9% (active).
In the case of COc1ccc(N=C2C=CC(=O)O2)cc1, the inhibition is reported as 48.5% (active).
For O=C(CCC(=O)N1CCN(S(=O)(=O)c2ccccc2)CC1)NC1CCCc2ccccc21 (configuration not stated), the inhibition was 2.87% (inactive).
In the case of Cc1cc2c(c(=O)n1C)C(C(C)C)C(C#N)=C(N)O2 (configuration not stated), the inhibition is reported as 2.55% (inactive).
For Cc1ccc(Cc2cnc(N)s2)o1, the inhibition was 40.4% (active).
For COc1ccc(C(=O)OCC(=O)Nc2ccc3[nH]c(=O)[nH]c3c2)c(OC)c1OC, the inhibition was 3.04% (inactive).
With CCCN(CCC)S(=O)(=O)c1cc2c(cc1Br)CCN2C(=O)CC the inhibition was -3.61% (inactive).
With O=C(CN1CCN(S(=O)(=O)c2cc(Cl)ccc2Cl)CC1)c1ccc(O)c(O)c1 the inhibition was 18.9% (inactive).
With CN[C@H]1C[C@H]2c3cc(N4CCOCC4)ccc3CCN2C[C@H]1[C@H](C)O the inhibition was 1.75% (inactive).
For COC(=O)C[C@@H]1CC[C@@H]2[C@@H](COc3ccc(NC(=O)Nc4ccc(F)c(F)c4)cc3C(=O)N2C)O1, the inhibition was -0.15% (inactive).
With CCc1c(C)c2ccc(OC3CCCCC3=O)cc2oc1=O (configuration not stated) the inhibition was -0.12% (inactive).
In the case of CCOC(=O)C(Sc1ncc(C#N)c(N)n1)C(C)C (configuration not stated), the inhibition is reported as 33.5% (active).
